This is a sample that favours compounds with a hit; in the whole collection about 3% have one here.
Her2 expr inh: lowers expression of human Her2 kinase; SKBR-3 HER2 protein level, AlphaScreen, 18-24 h; hits give low values; HER2 level % of control, % at 10 µM; hit rate 0.69% among 65,000; P04626;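 active means HER2 level under 5% of the carrier-only control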;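 further: 100% = DMSO carrier and 0% = 500 nM PU-H71 HSP90 inhibitor; lower value means stronger loss of Her2 protein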
Target sequence (P04626 whole entry, looked up): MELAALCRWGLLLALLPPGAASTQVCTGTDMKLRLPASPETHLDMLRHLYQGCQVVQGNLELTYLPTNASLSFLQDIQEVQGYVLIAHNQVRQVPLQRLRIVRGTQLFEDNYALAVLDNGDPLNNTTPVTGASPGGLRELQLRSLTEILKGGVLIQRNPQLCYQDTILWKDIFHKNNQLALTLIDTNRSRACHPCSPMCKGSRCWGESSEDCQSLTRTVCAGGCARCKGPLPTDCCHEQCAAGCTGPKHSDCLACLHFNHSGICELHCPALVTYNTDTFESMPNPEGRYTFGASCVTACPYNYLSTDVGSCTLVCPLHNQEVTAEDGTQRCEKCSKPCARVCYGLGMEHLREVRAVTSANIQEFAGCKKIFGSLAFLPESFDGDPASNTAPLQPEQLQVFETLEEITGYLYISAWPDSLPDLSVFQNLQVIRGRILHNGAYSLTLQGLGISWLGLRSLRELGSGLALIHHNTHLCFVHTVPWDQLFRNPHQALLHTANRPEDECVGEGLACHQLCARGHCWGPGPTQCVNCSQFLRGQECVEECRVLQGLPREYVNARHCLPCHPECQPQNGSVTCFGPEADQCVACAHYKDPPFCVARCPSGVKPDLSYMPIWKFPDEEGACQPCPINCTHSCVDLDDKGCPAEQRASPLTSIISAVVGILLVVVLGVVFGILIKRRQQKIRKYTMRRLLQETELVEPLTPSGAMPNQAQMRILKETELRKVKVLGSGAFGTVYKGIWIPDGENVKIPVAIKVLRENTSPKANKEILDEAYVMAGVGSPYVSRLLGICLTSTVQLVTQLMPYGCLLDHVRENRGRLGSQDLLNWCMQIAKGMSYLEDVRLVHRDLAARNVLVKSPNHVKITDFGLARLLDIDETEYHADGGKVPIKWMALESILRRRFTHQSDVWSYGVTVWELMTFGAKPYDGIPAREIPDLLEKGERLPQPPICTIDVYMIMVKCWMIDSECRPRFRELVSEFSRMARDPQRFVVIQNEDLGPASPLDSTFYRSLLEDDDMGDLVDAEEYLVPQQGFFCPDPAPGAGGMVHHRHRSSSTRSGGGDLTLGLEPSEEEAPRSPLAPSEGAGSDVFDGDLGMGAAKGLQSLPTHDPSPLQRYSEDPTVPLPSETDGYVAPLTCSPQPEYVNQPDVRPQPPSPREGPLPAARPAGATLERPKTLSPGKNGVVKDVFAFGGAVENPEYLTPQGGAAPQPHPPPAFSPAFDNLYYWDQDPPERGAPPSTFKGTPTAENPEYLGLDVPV
5-HT1A blocker: blocks the human serotonin 5-HT1a receptor; P08908; CHO 5-HT1a Ga15 NFAT-bla reporter, antagonist mode; inhibition, % at 10 µM; hit rate 0.68% among 62,000;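 active means inhibition above the mean of all tested compounds plus 3 SD, cut at about 43% in these data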;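 further: receptor stimulated by 5-CT agonist at 100 nM near EC80; beta-lactamase reporter measured by ratiometric fluorescence of a cleavable substrate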
HTR1E antagonist: antagonists of human 5-HT1E serotonin receptor; AID 571; P28566; inhibition, % at 6 µM; hit rate 0.99% among 65,000; CHO 5-HT1E Ga15 NFAT-bla reporter, FRET, antagonist;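 active means inhibition above a set limit, the mean inhibition across every tested compound plus 3 SD, cut at about 29% in these data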;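 further: signal is the 460 over 535 nm emission ratio of beta-lactamase substrate; 0% = agonist plus DMSO wells and 100% = wells without agonist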
5HT1E ag: 5-HT1E (human) receptor agonism; AID 574; hit rate 0.69% among 65,000; activation, % at 6 µM; CHO 5-HT1E Ga15 NFAT-bla reporter, FRET; 0% DMSO wells, 100% control agonist wells; P28566;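 active means activation above a set limit, the screen-wide mean activation plus 3 SD, cut at about 8.5% in these data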;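 further: 100% = positive control agonist at 1 µM giving full maximal response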
HTR1A agonist: activates the human 5-HT1a serotonin receptor | P08908 | CHO 5-HT1a Ga15 NFAT-bla reporter, FRET ratio; 0% basal, 100% maximal reference agonist | activation, % at 10 µM | hit rate 0.56% among 65,000;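 active means activation above the screen-wide mean activation plus 3 SD, cut at about 19% in these data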;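 further: 0% = DMSO wells and 100% = 5-CT at EC100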
The depositor's hits bear a star; / = not tested or not shown.

SMILES	Her2 expr inh	5-HT1A blocker	HTR1E antagonist	5HT1E ag	HTR1A agonist
O=C(Cn1c(=O)sc2ccccc21)Nc1ccccc1C(=O)O	139.6	-0.5	-9.0	-0.1	-0.6
Cc1cccc(-c2c3c(=O)n(C)c(=O)n(C)c3cn2CC2CCCO2)c1 (configuration not stated)	102.3	-1.5	4.3	-1.1	-1.8
COc1ccc(S(=O)(=O)N2CCC(C(=O)NCc3ccccn3)CC2)cc1C	92.5	-9.2	-8.3	0.2	2.4
COc1ccc(-c2nnc(SCc3ccccc3F)o2)cc1OC	90.5	9.7	29.9*	-0.3	-1.4
COc1ccc(CC(=O)Nc2cccc(-c3nnc(-c4ccco4)o3)c2)cc1	115.3	/	-18.0	1.2	0.7
CCCn1c(SCC(=O)Nc2cccc(C)n2)nnc1-c1ccco1	-22.9*	-14.5	-4.8	0.8	1.3
O=C(Nc1ncnc2c1CCC2)C12CC3CC(CC(C3)C1)C2	110.5	2.5	16.3	0.2	40.0*
CCN(CC)CCCN1C(=O)C(=O)/C(=C(/O)c2ccccc2)C1c1cc(OC)ccc1OC (configuration not stated)	99.2	/	2.4	-0.8	-0.9
COCCCn1c(C)nc2c(c1=O)c1nc3ccccc3nc1n2CCc1ccccc1	85.7	/	-13.1	0.5	3.5
Cc1cc(C(=O)COc2ncnc3sccc23)c(C)n1C1CC1	126.1	-6.3	-6.7	0.1	19.4*
COc1ccc(-n2c(Cn3c(=O)sc4ccccc43)nnc2SCC(=O)N2CCOCC2)cc1	-17.3*	9.5	3.0	-0.3	1.2
CCN(CC)S(=O)(=O)c1ccc(NC(=O)Cn2c(=O)sc3ccccc32)cc1	77.1	-6.3	1.1	-0.1	-1.7
Cn1c(=O)[nH]c(=O)c2c1nc(N1CCCC1)n2CCCSc1nc2ccccc2o1	101.6	-4.7	14.1	0.6	1.9
COc1cc2c(cc1OC)CN(C(=O)COc1ccc(C#N)cc1)CC2	84.0	-2.3	-1.8	-0.5	-2.5
CCOC(=O)CC1=C(C(=O)OCC)C(c2ccc(C)o2)C(C#N)=C(N)O1 (configuration not stated)	66.5	52.6*	35.0*	-0.8	-0.3
O=C1c2cccc3cccc(c23)C(=O)N1c1nncs1	-28.5*	-21.8	-16.4	0.8	-2.8
COC(=O)C1=C(Cn2cnc3ccccc32)NC(=O)NC1c1cc(C)ccc1C (configuration not stated)	/	-5.4	1.7	-1.3	22.1*
CCOC(=O)COc1ccc(S(=O)(=O)Nc2ccc3c(c2)OCO3)cc1	48.3	1.1	0.3	-0.5	-4.6
CN(C)/C=C1\C(=O)c2ccc(N(C)C)nc2CC1c1ccccc1 (configuration not stated)	82.0	-122.0	-21.6	25.0*	99.3*
C=CCOc1cccc(C2c3c(oc4ccc(F)cc4c3=O)C(=O)N2CCCN2CCOCC2)c1 (configuration not stated)	84.1	2.6	-1.2	0.8	-1.0
Cc1noc(C)c1CN1C(=O)NC(Cc2ccccc2)(Cc2ccccc2)C1=O	101.1	9.1	-8.4	-0.3	-3.0
O=C(CNC(=O)c1ccco1)OCc1ccc(Cl)cc1	83.0	-0.5	-3.7	-0.4	-2.5
O=C(COC(=O)CCC1CCCC1)Nc1ccc(Cl)cn1	98.0	-11.3	0.6	59.0*	-5.7
Nc1nonc1/C(=N/O)N1CCCC1	127.2	16.7	9.0	-0.7	130.4*
CCCn1c(Nc2nc3ccccc3n2C)nc2ccccc21	-22.3*	59.1*	54.1*	-0.6	1.3
SMILES	Her2 expr inh	5-HT1A blocker	HTR1E antagonist	5HT1E ag	HTR1A agonist
NS(=O)(=O)c1ccc(C(=O)O)cc1	91.4	/	6.1	-0.7	-1.2
CCc1nc(NCc2ccco2)c2oc3ccccc3c2n1	98.9	2.2	34.2*	0.0	-1.1
CCOC(=O)c1cnc(-n2nc(C)cc2C)nc1NCc1ccccc1	223.4	47.4*	15.5	0.0	2.8
COc1ccc(-c2c(=O)n(OCc3ccccn3)c3ccccc3[n+]2[O-])cc1OC	103.2	-9.5	-4.8	0.3	-1.2
CCc1nc(SCCO)c2oc3ccccc3c2n1	71.7	9.1	32.6*	-0.2	1.3
COc1ccc(-n2nnc3c(SCC(=O)Nc4ccc5c(c4)OCCO5)ncnc32)cc1	-7.2*	7.0	-4.3	-1.9	-0.3
CCn1c2ccccc2c2cc(Nc3cc(C)nc4ncnn34)ccc21	60.7	71.7*	69.6*	0.3	-2.0
CCCn1c(-c2ccc(OC)cc2)nc2ccccc21	95.0	3.8	0.6	-0.1	-3.1
COC(=O)c1sccc1NC(=O)c1ccc(Cl)s1	4.0*	12.5	9.4	-0.9	-0.7
CCOC(=O)c1c(CN2CCN(C)CC2)oc2ccc(OC)cc12	111.3	-11.9	-10.4	-0.2	-0.3
Cc1ccc2c(c1)N(CC(=O)OC(CC(C)C)C(=O)NC1CCCC1)C(=O)CO2 (configuration not stated)	-24.2*	33.7	-3.0	0.1	-0.4
COc1ccc(CNc2oc(COc3ccccc3)nc2C#N)cc1	88.0	28.7	15.2	-0.4	-1.2
CN(C)S(=O)(=O)c1cccc(-c2nnc(SCc3ccc4c(c3)OCCO4)o2)c1	101.5	-17.2	-26.4	1.7	2.7
Cc1ccc(OCCn2cc(/C(N)=N/O)c3ccccc32)cc1C	37.0	42.1	35.7*	1.4	4.1
Cc1nnc(SC(=O)N2c3ccccc3Sc3ccccc32)s1	0.9*	74.1*	24.1	0.1	-1.4
Cn1c(=O)cc(OCC(=O)NCCCN2CCN(c3cccc(Cl)c3)CC2)c2ccccc21	92.5	27.6	1.7	9.3*	0.8
COC(=O)CN(c1ccc(OC)cc1)S(=O)(=O)c1ccc(OC)c(OC)c1	107.2	-0.3	4.0	0.6	19.5*
O=C(CCN1CCN(Cc2ccccc2)CC1)Nc1cccc(Cl)c1	31.4	7.5	-0.9	0.6	-1.7
CCOC(=O)CC1=C(C(=O)OCC)C(c2ccc(OC)cc2OC)C(C#N)=C(N)O1 (configuration not stated)	-20.0*	6.6	5.5	-0.7	-3.7
Clc1ccc(Cn2ncc3c(N4CCCCC4)ncnc32)cc1	75.6	8.6	33.8*	-1.3	3.7
CCN(CCCNC(=O)COc1cc(=O)n(C)c2ccccc12)c1cccc(C)c1	99.3	0.8	-12.5	23.9*	0.4
CN(C)/C=C1/Sc2ccccc2C1=O	167.5	14.4	10.6	-2.0	0.1
COc1cccc(OCC(O)CN2CCC(Cc3ccccc3)CC2)c1 (configuration not stated)	110.9	51.7*	-0.8	1.2	8.8

Compound activity from PubChem.
